These results are taken from PubChem BioAssay (NCI).

The panel holds about 83,000 compounds, 20% with a hit somewhere; the sample as a whole holds those more often.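 Cell lines were cultured in 96-well plates, exposed to a single compound concentration, and assessed for percent growth 48 hours later.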 Unmarked numbers belong to inactive results. Activity calls are given as the source filed them.

In this experiment the test system is ACHN renal. The experiment is described as follows: NCI-60 one-dose screen, 48 h (100 = growth as untreated, 0 = no growth, -100 = all killed). The note with it: 10 µM unless noted. The procedure: Growth inhibition of the ACHN human tumor cell line is measured as a screen for anti-cancer activity. Cells are grown in 96 well plates and exposed to the test compound for 48 hours. Compounds are tested at a single concentration, which is 10^-5 M for most compounds. The reported endpoint is percent growth (GI% or GIPRCNT), where numbers from 0 - 100% represent growth inhibition, and numbers from -100% - 0 represent cell death. For example, a value of 40 represents 60% growth inhibition. A value of 0 means no net growth occurred over the course of the experiment. A value of -40 indicates 40% of cells at the beginning of the experiment died by the end of the experiment. A value of -100 means all cells are dead at the end of the experiment.
NCI-60 Human Tumor Cell Lines Screen was performed using the standard one-dose NCI protocol, which is described in more detail at https://dtp.cancer.gov/discovery_development/nci-60/default.htm.
Compounds with GIPRCNT values below 10 were considered active. Activity score was based on GIPRCNT using the following formula: […]
Score is 0 for GIPRCNT values of 100 or above, 50 for GIPRCNT values of 0, and 100 for GIPRCNT values of -100.
With `O=C(Cc1ccccc1)Nc1nc(O)c(/C=C2\C(=O)C=Cc3ccccc32)s1`, the growth was 101%. Consider `N#CC1=C(N)Oc2c(sc3c(Br)cccc23)C1c1ccc(F)cc1` (stereo not given), for which the growth is 30.7%.

As to `O=C1CC(N2C(=O)/C(=C/C(Cl)=C\c3ccc([N+](=O)[O-])cc3)SC2=S)C(=O)N1c1ccc(Cl)cc1` (stereo not given), the growth was 1.2% (active). On to `CCOC(=O)C#Cc1c(C(=O)OCC)nnn1[C@@H]1O[C@H](CO)[C@H]2OC3(CCCCC3)O[C@H]21`, for which the growth was -53% (active). The value for `N=C(N)c1ccc(-c2ccc(-c3cc(Cl)cc(Cl)c3)o2)o1` was -88.7% (active); that for `Cc1ccc(NC(=S)NNC(=S)NNc2ccccc2)cc1C` was 99.1%. `O=C1NCCC12CCN(c1c(Cl)cncc1-c1ccc(O)cc1)CC2`: the growth was 70.2%. Take `O=C(c1cc2ccccc2o1)c1nn(-c2ccccc2)/c(=N/N=Cc2cn(-c3ccccc3)nc2-c2cc3ccccc3oc2=O)s1`: the growth was 102%. The value for `O=C1COCCN1c1ccc(Nc2nc(Cl)nc(OCc3cn(Cc4ccccc4)nn3)n2)cc1` was 101%. As to `Cc1nc2c(=O)[nH]c(SCC(=O)Nc3cccc(F)c3)nc2[nH]c1=O`, the growth was 105%. Consider `c1cnc2[nH]cc(-c3csc(-c4cn(CCCN5CCOCC5)c5ccccc45)n3)c2c1`, for which the growth is 32.8%. The value for `COCCn1c(-c2csc(-c3cn(C)c4ccc(OC)cc34)n2)cc2cccnc21` was 70.9%; that for `COc1cc(-c2cc(-c3cccs3)c(C#N)c(N3CCOCC3)n2)cc(OC)c1OC` was 71.2%; that for `COc1ccc(C(=O)Nc2ncc(Cc3cccc(Cl)c3)s2)cc1OC` was 16.8%. Consider `C1=CN2CC(c3ccccc3)=NNC2c2ccccc21` (stereo not given), for which the growth is 85.7%. With `CCOc1nc(-c2ccccc2)cc2c(O)c(C(=O)NN)[nH]c(=O)c12`, the growth was 107%. The value for `COCCn1cc(-c2nc(-c3cc4cccnc4n3CCOC)cs2)c2cc(OC)ccc21` was 68.3%; that for `CC(C)N1CN2C(=S)NC3C2N(C1)C(=S)N3C` (stereo not given) was 117%. Take `CN(CCn1sc(=O)n(Cc2ccccc2)c1=O)Cc1ccc2c(Cl)cc(Cl)c(O)c2n1`: the growth was 27.8%. As for `CC(C)NC1CCC(Nc2ccnc3cc(Cl)ccc23)CC1` (stereo not given), the growth was 96.8%. Take `CC(C)(C)n1cc(-c2ccnc(NCCNS(=O)(=O)c3cccc4ccccc34)c2)c(-c2cccc(F)c2)n1`: the growth was -58.5% (active). For `CN1CCN(C(=O)OCc2ccc3c(Cl)cc(Cl)c(O)c3n2)CC1`, the growth was 45%. As for `N#Cc1c(-c2cccs2)cc(-c2cccnc2)[nH]c1=O`, the growth is 97.2%. As for `C=CC(=O)NCc1ccc(Nc2nccc(-c3ccc(N4CCCC4)c(C#N)c3)n2)cc1`, the figure is 20.4%. `COc1cc(CNC(=O)/C=C/C=C/c2ccc3c(c2)OCO3)ccc1OCc1cn(-c2ccc(C)c(C)c2)nn1`: the growth is 81.3%.

As for `CO/N=C(/C)c1ccc(NC(=O)CSc2nnc(-c3ccncc3)n2-c2ccccc2)cc1`, the growth is 10.1%. As for `Oc1ccc(CCn2c(O)c(/C=C3\CN=c4ccccc4=N3)sc2=S)cc1`, the figure is 54.3%; as for `CC(C)CCC[C@@H](C)[C@H]1CC[C@H]2[C@@H]3CC=C4C[C@@H](C(C(=O)O)C(=O)O)CC[C@]4(C)[C@H]3CC[C@]12C`, -17.7% (active). In the case of `N=C(N)c1ccc(-c2ccc(-c3ccc(Cl)cc3)s2)nc1`, the growth is -75.9% (active). The value for `Cc1ccccc1/C=C1\CN(C(=O)OC(C)(C)C)C/C(=C\c2ccccc2C)C1=O` was -21.7% (active); that for `CCOC(=O)Cn1c(O)c(N=Nc2ccc(S(N)(=O)=O)cc2)c2cc(Br)ccc21` was 84.8%; that for `OB(O)c1cccc(-c2nc3ccc4[nH]ncc4c3c3c2CCCC3)c1` was 38%.

As to `O=[N+]([O-])c1ccc(S(=O)(=O)N2CCN(C3=NS(=O)(=O)c4ccccc4N3c3ccccc3)CC2)cc1`, the growth was 99.3%.

`COc1ccccc1NC(=O)Cn1cc(CN2CCN(c3ccnc4cc(Cl)ccc34)CC2)nn1`: the growth is 95.3%. Regarding `COC1=CC(c2ccc[nH]2)=N/C1=C\c1[nH]c(C)c(C(=O)OCc2ccccc2)c1C`, the growth is -86.1% (active).

Turning to `CC1(C)CC2=C3C=C[C@@H]4[C@@]5(C)CCC(=O)C(C)(C)[C@@H]5CC[C@@]4(C)[C@]3(C)CC[C@@]2(C(=O)O)CC1=O`, the growth was 40.8%. As for `CCOC(=O)c1c(C)nc2c(c1N)CC(=O)N2Cc1cc(F)cc(Cl)c1`, the figure is 88.2%; as for `COc1ccc(OC)c(C(=O)/C=C/c2cc3c(c(OC)c2OC)OCO3)c1`, 68%; as for `NC(=O)CCC(C(=O)O)N1C(=O)c2ccc(O)cc2C1=O` (stereo not given), 93.1%. As for `O=C(Nc1cccc([N+](=O)[O-])c1)c1cc2ccccc2cc1O`, the figure is 0.0296% (active).
